HEK cytotox: kills HEK 293 cells; 94,000 compounds, 6.6% hits; Potency, µM (highest dose often 115 µM), most hits filed as inhibitors; AID 1345083; HEK 293 viability, ATP luminescence (CellTiter-Glo), 48-72 h; note: nearly all actives have a fitted effect of over 60% in size
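Luminescence from cellular ATP, measured with CellTiter-Glo, indicates HEK 293 viability. Cells plated at 250 cells/well are treated with compound for 48 or 72 hr at 37 degree Celsius before reagent addition.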
3T3 cytotox: cytotoxic compounds in NIH 3T3 cells. Potency, µM (titrated, usually from 96.7 µM), hits mostly inhibitors. 94,000 compounds, 4.3% hits. NIH 3T3 viability, CellTiter-Glo ATP luminescence, 48-72 h; note: nearly all actives have a fitted effect of over 55% in size
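NIH 3T3 cells at 400 cells/well received 23 nL of compound by pintool and were incubated 48 or 72 h at 37 °C. Viability was read as ATP-coupled CellTiter-Glo luminescence.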
FLuc inh: blocks purified firefly luciferase enzyme activity; P08659; purified P. pyralis luciferase, luminescence, biochemical; Potency, µM (top dose mostly 115 µM), hits mostly inhibitors; 76,000 compounds, 2.5% hits; note: nearly all actives have a fitted effect of over 65% in size
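Luminescence read by CCD imager after adding enzyme (10nM final) to wells holding compound, titrated in qHTS. Substrates 10uM each D-luciferin and ATP; buffer 50mM Tris acetate pH 7.5, 10mM Mg acetate, Tween-20, BSA.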
NPR1 antag: antagonists of human natriuretic peptide receptor Npr1; P16066; HEK293 hNpr1 GloSensor cGMP, ANP-stimulated luminescence; Potency, µM (top dose mostly 46.3 µM), most hits filed as inhibitors; 76,000 compounds, 1.6% hits; calls by dose curve; note: nearly all actives have a fitted effect of over 60% in size
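HEK293 cells stably expressing human Npr1 and cGMP GloSensor pGS-40F, loaded 2 h with 2% GloSensor reagent, given compound 30 min at room temperature. Luminescence read before and 20 min after 0.1 nM hNppA.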
Large screens that a line does not name were inactive. Rows were chosen to be rich in hits. Some 11% of all compounds tested hit in one or more screens of this group. Unless noted, calls come from the whole dose curve; as a rule, active = well fitted curve in the direction sought with a large enough effect; inconclusive = small, poorly fitted or top-dose-only effect, or another doubt; inactive = no such curve, though single readings can be large; an effect the other way counts as inactive or inconclusive.

CCc1ccc(NC(=O)Cn2ccn3nc4c(c3c2=O)CC(C)CC4)cc1 (stereo unspecified)	HEK cytotox 45µM, 3T3 cytotox inconclusive
CC(C)N1CCC(N2CCCC(N3CCN(c4cccc(C(F)(F)F)c4)CC3)C2)CC1 (stereo unspecified)	HEK cytotox 20µM, 3T3 cytotox inconclusive
COc1ccc(-c2ccc3c(n2)CN(Cc2ccc(F)cc2)C(=O)CO3)cc1	HEK cytotox inconclusive, 3T3 cytotox inconclusive, NPR1 antag inconclusive
COc1ccc(-n2cc(CN3CCN(C)C(C)C3)c(-c3cccc(F)c3)n2)cc1 (stereo unspecified)	HEK cytotox 35µM, 3T3 cytotox 32µM, FLuc inh inconclusive
O=C(NCc1ccc(F)cc1)c1cc(-c2ccc(Cl)cc2Cl)c2nncn2n1	HEK cytotox 89µM, 3T3 cytotox 45µM (no result: FLuc inh, NPR1 antag)
Cn1cccc1CNC(=O)C1c2ccccc2C(=O)N(C2CCCCC2)C12CCCC2 (stereo unspecified)	HEK cytotox inconclusive, 3T3 cytotox inconclusive
O=C(COc1ccc(F)cc1)Nc1ccc(-c2nnc3n2CCCC3)cc1	none
COc1ccccc1CN(Cc1ccccc1OC)C[C@@H]1C=C(C)[C@H](Cc2nc3c(C)cccc3[nH]2)C[C@H]1C(C)C	HEK cytotox 16µM, 3T3 cytotox 32µM, NPR1 antag inconclusive
COc1ccc(Nc2ccnc(N3CCC(N[S+](=O)([O-])c4cccc(C(F)(F)F)c4)CC3)n2)cc1	HEK cytotox 22µM, 3T3 cytotox 18µM (no result: FLuc inh, NPR1 antag)
CSc1cccc(NC(=O)C2CCCN(c3cnc4nc(C)c(C)nc4c3)C2)c1 (stereo unspecified)	none
COc1ccc(C2Cn3cnc(C(=O)N4CCC(C(=O)NCc5ccc(C)cc5)CC4)c3CO2)cc1 (stereo unspecified)	none
Cc1noc2c(NCc3ccncc3)cc(-c3ccc(Cl)cc3)nc12	HEK cytotox inconclusive, 3T3 cytotox 45µM
COc1cccc(C(=O)N2CCN(CCCn3nc4n(c3=O)CCCC4)CC2)c1	none (no result: FLuc inh, NPR1 antag)
COCC1CN(C)CC12CCN(Cc1ccc(OC)c(Cn3ccnc3)c1)CC2 (stereo unspecified)	HEK cytotox inconclusive, 3T3 cytotox inconclusive
Cc1cn2nc(C(=O)Nc3ccc4c(c3)OCO4)cc2c(N2CCCC2)n1	FLuc inh inconclusive
Cc1cc2cc(-c3c(C)noc3C)nc(NCC3CC3)c2o1	HEK cytotox inconclusive, 3T3 cytotox inconclusive
O=C(O)[C@H]1C[C@]2(CCCCNC2=O)N(C(=O)c2ccccc2)[C@H]1c1ccccc1	3T3 cytotox inconclusive (no result: FLuc inh, NPR1 antag)
O=C1c2c(nc(COc3ccc4c(c3)OCO4)n2Cc2ccccc2)NCCN1CC1CCOCC1	HEK cytotox inconclusive
COc1cc(F)cc(-c2ncc3c(n2)OCCN(c2cccc(C(F)(F)F)c2)C3=O)c1	3T3 cytotox inconclusive, FLuc inh 3.2µM
CCn1cc(-c2ccc(C)cc2)cc1C(=O)NC(C)c1ccccn1 (stereo unspecified)	HEK cytotox 39.8µM, 3T3 cytotox inconclusive
CC1(C)[C@H](Cc2cc(CC3CCCCC3)on2)C[C@@H]1NC(=O)c1ccco1	HEK cytotox 25.1µM, 3T3 cytotox 70.8µM, NPR1 antag inconclusive
Cc1cc(=O)n(CC(=O)Nc2cccc(C(C)C)c2)c(N2CCc3ccccc3C2)n1	HEK cytotox inconclusive, 3T3 cytotox inconclusive, NPR1 antag inconclusive
O=C1COc2ccc(-c3ccncc3)nc2CN1Cc1ccccc1F	HEK cytotox inconclusive, 3T3 cytotox 89µM
Cc1cc(=O)n(CC(=O)Nc2cccc(F)c2)c(N2CCc3ccccc3C2)n1	HEK cytotox inconclusive, 3T3 cytotox inconclusive
CN(Cc1ccc(-c2ccccc2)cc1)C(=O)C1CC1	HEK cytotox inconclusive, 3T3 cytotox inconclusive, FLuc inh 50µM, NPR1 antag inconclusive
CN(C)C[C@@H]1CN(Cc2cccnc2)C[C@H]1NC(=O)c1cc2ccccc2[nH]1	HEK cytotox inconclusive, 3T3 cytotox inconclusive
Cc1nn(-c2ccccc2)c2c1C(C)N(C1CCCN(C(=O)C3CC3)C1)C2=O (stereo unspecified)	none (no result: FLuc inh, NPR1 antag)
COc1ccc(-c2cn3c(n2)CO[C@@H](CNCc2ccc(Cl)cc2)C3)cc1	HEK cytotox 89µM, 3T3 cytotox 100µM, FLuc inh 63µM, NPR1 antag inconclusive
CN(Cc1ccccc1)C(=O)C1CCN(c2cc(C3CC(O)C3)ncn2)CC1 (stereo unspecified)	HEK cytotox inconclusive, NPR1 antag 13µM
CCCCCC(=O)N1[C@@H](c2ccco2)[C@@H](C(=O)NC)C[C@]12CCCCN(CCOC)C2=O	3T3 cytotox inconclusive (no result: FLuc inh, NPR1 antag)
CCNC(=O)N1CCC(c2noc(-c3ccccc3)n2)C1 (stereo unspecified)	none
COc1ccc2c(c1)C=C(CN1CCC(CO)(Cc3ccccc3Cl)CC1)CO2	HEK cytotox 18µM, 3T3 cytotox inconclusive, NPR1 antag inconclusive
COc1ccc(CNCc2ccc(C)s2)cc1OCC(O)CN1CCCCC1 (stereo unspecified)	HEK cytotox 79µM, 3T3 cytotox inconclusive
O=C(NCC1CCCCC1)c1cc(-c2ccc(F)cc2)c2nncn2n1	HEK cytotox inconclusive, 3T3 cytotox 6.3µM (no result: FLuc inh, NPR1 antag)
CNC(=O)[C@H]1CN(C(=O)NC2CCCC2)[C@]2(C)C(=O)N(CC3CC3)c3ccccc3[C@H]12	HEK cytotox inconclusive (no result: FLuc inh, NPR1 antag)
Cc1nsc(NC(=O)N2CCCN(c3ccccc3)CC2)n1	HEK cytotox inconclusive, 3T3 cytotox inconclusive
